The entries come from a sample that favours hits as a whole.
GBA enhancer – increases beta-glucosidase activity in Gaucher fibroblasts | P04062 | L444P Gaucher fibroblasts, 4-MU-glucoside fluorescence, 3 days | activation, % at 10 µM | 0.44% of 30,000 active; in the data active = activation above about 65%;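 also: 0% = vehicle wells and 100% = positive control wells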
Target sequence (P04062 whole entry L483P): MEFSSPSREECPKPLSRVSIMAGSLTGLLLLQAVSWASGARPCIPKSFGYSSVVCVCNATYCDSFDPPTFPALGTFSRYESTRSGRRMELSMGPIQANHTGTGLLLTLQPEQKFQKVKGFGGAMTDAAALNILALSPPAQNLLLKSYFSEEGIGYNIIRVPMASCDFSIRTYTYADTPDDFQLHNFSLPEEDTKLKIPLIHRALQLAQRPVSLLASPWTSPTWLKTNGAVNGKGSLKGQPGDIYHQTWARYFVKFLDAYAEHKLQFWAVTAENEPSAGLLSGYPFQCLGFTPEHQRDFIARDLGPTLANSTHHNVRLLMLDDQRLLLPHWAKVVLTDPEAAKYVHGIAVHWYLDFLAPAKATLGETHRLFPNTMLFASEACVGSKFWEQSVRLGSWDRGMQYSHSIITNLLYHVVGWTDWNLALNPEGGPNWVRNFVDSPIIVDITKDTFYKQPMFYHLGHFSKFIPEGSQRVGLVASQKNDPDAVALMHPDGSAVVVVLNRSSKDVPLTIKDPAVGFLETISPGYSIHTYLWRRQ
* marks the source's active call; other numbers are inactive results.

SMILES	GBA enhancer
CCOC(=O)c1cc2sccc2n1CC(=O)c1ccc2c(c1)OCCO2	-16
Cc1noc(C)c1COC(=O)C1(c2cccc(F)c2)CCCC1	7
CCCCOc1ccc(C2(C)CC(=O)NC2=O)cc1 (stereo unspecified)	-10
CC(OC(=O)c1ccccc1NCc1ccco1)C(=O)Nc1ncc(Cl)cc1Cl (stereo unspecified)	1
COC(=O)CN1CCN(C(=O)c2ccc(F)cc2)c2ccccc2C1	106*
Cc1nnc(SCC(=O)NC(C)(C)C)n1CCc1ccccc1	-7
COc1cccc(NC(=O)COc2ccc(N3CC(C(=O)NCC(C)C)CC3=O)cc2)c1 (stereo unspecified)	-2
COCCCn1c(SCC(=O)N2CCCCC2C)nnc1-c1ccco1 (stereo unspecified)	-3
CCSc1nc2cc(OC)c(OC)cc2c(=O)n1CC	-9
COc1ccc(C(=O)COC(=O)CCN=C2NS(=O)(=O)c3ccccc32)cc1OC	-1
CC(C)n1c(SCC(N)=O)nc2c1c(=O)[nH]c(=O)n2C	12
O=C(CSc1ncn[nH]1)Nc1ccc(Cl)c(Cl)c1	-43
O=C(CCCNS(=O)(=O)c1cccc2nsnc12)NCCc1ccccc1	3
Cc1ccc(C)c(NC(=O)CSc2nnc(-c3ccccc3)n2N)c1	-40
COc1cccc(NC(=O)C2C3C=CC4(O3)C2C(=O)N(C2CC2)C4C(=O)NC2CCCCC2C)c1 (stereo unspecified)	-10
COc1cccc(-c2cc(C(F)(F)F)nc(NCc3ccco3)n2)c1	106*
COC(=O)c1ccc(CSc2nc(C)nc3sc(C)c(C)c23)o1	-26
Cc1ccc2c(c1)C1OCCC1C1N2C(=O)C2C(C(=O)O)C3C=CC21O3 (stereo unspecified)	-46
CC(=O)c1cccc(NC(=O)N2CCCC2C(=O)NCc2ccc(C)cc2)c1 (stereo unspecified)	23
Cc1ccc(CN(Cc2cc3cccc(C)c3[nH]c2=O)C(=O)N(C)C)cc1	-12
O=C(Nc1ccc(-c2noc(COc3ccccc3Cl)n2)cc1)c1ccco1	-23
CSc1nc2ccccc2n1CC(=O)Nc1c(C)n(C)n(-c2ccccc2)c1=O	-12
O=C(Nc1ccc(O)c(C(=O)O)c1)c1ccc2c(c1)C(=O)N(CC1CCCO1)C2=O (stereo unspecified)	-2
CCOc1ccc(-c2noc(-c3ccncc3)n2)cc1OCC	228*
O=C(CN1C(=O)C2(OCCCO2)c2ccccc21)NCc1ccccc1	-4
SMILES	GBA enhancer
CS(=O)(=O)N(CCc1ccccc1)CC(=O)N1CCc2ccccc2C1	-28
CCC(OC(=O)c1cc2sccc2n1C)C(=O)NCc1ccco1 (stereo unspecified)	-5
COC(=O)c1ccc(OCCN2C3=NCCN3c3ccccc32)cc1	-11
CCCOc1ccc2ccccc2c1/C=N/n1c(C)nnc1-n1nc(C)cc1C	-17
COc1cccc(NC(=O)C2C3C=CC4(O3)C2C(=O)N(C(C)C)C4C(=O)NC2CCCCC2C)c1 (stereo unspecified)	68*
O=C(CN1C(=O)c2ccccc2S1(=O)=O)NCCSC1CCCCC1	812*
Cc1cccn2c(=O)c(C=Nc3ccc(Cl)cc3)c(NCCO)nc12	68*
COc1ccc(-c2cc(C(=O)NCC(C)C)no2)cc1	-39
N#Cc1ccc(CSc2nnc(-c3cnccn3)o2)cc1	-20
O=C(COC(=O)C1CCCCC1C(=O)N1CCc2ccccc21)NCc1ccco1 (stereo unspecified)	6
O=C(NCCCN1CCOCC1)c1cccs1	1
CCCCn1nnc(NC(=O)CC23CC4CC(CC(C4)C2)C3)n1	-6
CCCCN(C)C(=O)c1sc2ncn(CC)c(=O)c2c1C	-9
Cc1nc(NC(=O)c2ccccc2)sc1-c1csc(NCc2ccco2)n1	1
Cc1nc(SCC(=O)Nc2ccccc2)c2oc3ccccc3c2n1	-60
Cc1nc(SCC(=O)N2CCN(c3ccccc3)CC2)c2c(=O)n(C)c(=O)n(C)c2n1	-12
COc1ccc(-c2csc(NCc3ccco3)n2)cc1	-32
CN(CC(=O)Nc1ccc(F)c(F)c1)S(=O)(=O)c1cccc2nsnc12	121*
O=C(NCc1ccccc1)c1n[nH]nc1-c1ccccc1O	-23
Cc1ccc(NC(=O)CN(C)S(=O)(=O)c2cccc3nsnc23)cc1Cl	-39
CCOCCCNC(=O)c1cn(C)c(=O)c2cc(OC)c(OC)cc12	-53
CCc1ccc(NC(=O)Cn2c(SC)nc3ccccc32)cc1	82*
CCCCN(CCCC)S(=O)(=O)c1ccc(C(=O)Nc2nnc(CSC)o2)cc1	10
CCc1nc(SCC(=O)Nc2ccc3c(c2)OCCO3)c2oc3ccccc3c2n1	-131
O=C(CN1CCN(CC(=O)Nc2ccccc2C(F)(F)F)CC1)Nc1ccccc1F	-46
SMILES	GBA enhancer
CC(=O)c1cccc(NC(=O)N2CCCC2C(=O)Nc2ccccc2C)c1 (stereo unspecified)	-20
COc1ccc(C(=O)n2nc(-c3ccccc3)nc2N)cc1OC	71*
CCOC(=O)c1ccc(NC(=O)CSc2nnc(C)n2-c2ccccc2)cc1	9
FC(F)(F)c1cc(-c2ccco2)nc(NCc2ccco2)n1	6
O=S(=O)(NCCc1csc(-c2ccccc2)n1)c1ccc2c(c1)OCCO2	54
C=CCNC(=O)CCCOc1cc(C)ccc1C	68*
COc1ccc2cc3cc(C(=O)NCCN4CCN(Cc5ccccc5)CC4)oc3nc2c1	22
CCOC(=O)N1CCC2(CC1)C(C#N)=C(N)Oc1c2c(C)nn1-c1cccc(Cl)c1	74*
CCOC(=O)N1CCN(C(=O)c2ccc3c(=O)n(Cc4ccccc4)c(=S)[nH]c3c2)CC1	69*
N=c1c(C(=O)NC2CCCCC2)cc2c(=O)n3ccccc3nc2n1CCN1CCOCC1	-1
CCc1ccccc1N1CC(C(=O)O)CC1=O (stereo unspecified)	-36
C=CCn1c(-c2cc(OC)c(OC)c(OC)c2)n[nH]c1=S	-7
CC(C)CCn1nnnc1C(c1ccccc1F)N1CCC(C(N)=O)CC1 (stereo unspecified)	18
COCCn1c(=N)c(C(=O)NCCc2ccc(OC)cc2)cc2c(=O)n3cccc(C)c3nc21	-24
Cc1cc(C)nc(Sc2nc(C)nc3c2oc2ccccc23)n1	136*
CCCCCNC(CC(=O)Nc1ccc(OC)cc1)C(=O)O (stereo unspecified)	0
O=C(Nc1ccc(Br)cc1F)c1sccc1-n1cccc1	-9
O=C(CCCC(=O)N1CCCc2ccccc21)N1CCCc2ccccc21	-11
COc1ccc(CN(Cc2cc3cccc(C)c3[nH]c2=O)C(=O)N(C)C)cc1	72*
CC(=O)N1CCc2cc(S(=O)(=O)NC(CC(C)C)C(=O)Nc3ccc4c(c3)OCCO4)ccc21 (stereo unspecified)	1
COc1ccc2cc3cc(C(=O)NCCCN4CCOCC4)oc3nc2c1	11
COc1ccc(-c2nnc3ccc(SCC(=O)N4CCN(c5ccccc5)CC4)nn23)cc1OC	-10
CCOC(=O)c1ccc(NC(=O)CSC2=NC(=O)C(CC)C(=O)N2)cc1 (stereo unspecified)	145*
O=C(CCN1C(=O)CSC1=O)Nc1ccccc1	-7
Clc1ccc(CSc2nnc(-c3cccnc3)n2Cc2ccco2)c(Cl)c1	-41
CCOC(=O)c1oc2c(C)c(O)ccc2c(=O)c1-c1nncn1-c1ccccc1	84*
CC(=O)Oc1ccc(NC(=O)CSc2ccccc2)cc1	-9
O=C(CN1C(=O)c2ccccc2S1(=O)=O)NCc1ccccn1	-13
O=C(O)CCC(=O)OCC1CCCO1 (stereo unspecified)	10

Screening data deposited in PubChem BioAssay by The Scripps Research Institute Molecular Screening Center.
